Screening data (PubChem)
An excerpt weighted towards active compounds, which were near 2.8% of everything screened.
PAFAH1B2 FP inh = PAFAH1B2 enzyme inhibitors, primary screen, biochemical, fluorescence polarization, human. Platelet-activating factor acetylhydrolase IB subunit alpha2 (Homo sapiens), P68402. recombinant PAFAH1B2, FP-rhodamine activity probe. inhibition, % at 3.39 µM. 340,000 tested, 1.2% active. AID 492953, 2010;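 active = inhibition above the mean of all tested compounds plus 3 SD, cut at about 24% in these data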;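 note: 0% = enzyme with DMSO and 100% = wells lacking PAFAH1B2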
pPAFAH inh = pPAFAH enzyme inhibitors, primary screen, biochemical, fluorescence polarization, human | recombinant pPAFAH, FP-rhodamine probe fluorescence polarization | inhibition, % at 3.39 µM | 330,000 tested, 1.5% active | AID 463082, 2010 | Platelet-activating factor acetylhydrolase (Homo sapiens), Q13093;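 active = inhibition above the mean inhibition across the screen plus 3 SD, cut at about 25% in these data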;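 note: inhibitors block binding of the rhodamine activity-based probe so polarization drops; 0% = enzyme with DMSO and 100% = wells lacking pPAFAH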
PAFAH2 inh = PAFAH2 enzyme inhibitors, primary screen, biochemical, fluorescence polarization, human; Platelet-activating factor acetylhydrolase 2, cytoplasmic (Homo sapiens), Q99487; recombinant PAFAH2, FP-rhodamine activity probe; inhibition, % at 3.39 µM; 340,000 tested, 0.99% active; AID 492956, 2010;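 active = inhibition above the mean over all tested compounds plus 3 SD, cut at about 30% in these data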;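 note: inhibitors block probe labeling of enzyme so polarization drops; 0% = enzyme with DMSO and 100% = wells lacking PAFAH2 protein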
PAFAH1B3 inh = PAFAH1B3 enzyme inhibitors, primary screen, biochemical, fluorescence polarization, human. recombinant PAFAH1B3, FP-rhodamine probe. inhibition, % at 3.39 µM. 340,000 tested, 0.28% active. AID 492972, 2010;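 active = inhibition above the screen-wide average of all tested compounds plus 3 SD, cut at about 25% in these data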;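 note: 0% = enzyme with DMSO only and 100% = wells lacking PAFAH1B3 protein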
Target sequence (Q15102 whole entry, looked up): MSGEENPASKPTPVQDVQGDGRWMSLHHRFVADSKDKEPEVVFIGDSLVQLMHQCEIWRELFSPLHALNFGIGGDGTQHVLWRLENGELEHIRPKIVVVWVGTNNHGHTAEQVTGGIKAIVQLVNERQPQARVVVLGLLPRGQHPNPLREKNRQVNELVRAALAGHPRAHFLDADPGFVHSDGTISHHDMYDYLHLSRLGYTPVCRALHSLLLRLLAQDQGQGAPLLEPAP
PME-1 primary = PME-1 inhibitors via competitive probe labeling, primary screen, biochemical, fluorescence polarization, FP-Rh probe, HTS; inhibition, % at 5.9 µM; recombinant PME-1; 320,000 tested, 0.53% active;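 active = inhibition above the campaign mean of all compounds plus 3 SD, cut at about 26% in these data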;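 note: competitive labeling of PME-1 active site by serine hydrolase directed probe; 0% = PME-1 with DMSO and 100% = wells lacking PME-1 enzyme; inhibitors block probe labeling so polarization falls and inhibition rises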
Target sequence (Q9Y570 whole entry, looked up): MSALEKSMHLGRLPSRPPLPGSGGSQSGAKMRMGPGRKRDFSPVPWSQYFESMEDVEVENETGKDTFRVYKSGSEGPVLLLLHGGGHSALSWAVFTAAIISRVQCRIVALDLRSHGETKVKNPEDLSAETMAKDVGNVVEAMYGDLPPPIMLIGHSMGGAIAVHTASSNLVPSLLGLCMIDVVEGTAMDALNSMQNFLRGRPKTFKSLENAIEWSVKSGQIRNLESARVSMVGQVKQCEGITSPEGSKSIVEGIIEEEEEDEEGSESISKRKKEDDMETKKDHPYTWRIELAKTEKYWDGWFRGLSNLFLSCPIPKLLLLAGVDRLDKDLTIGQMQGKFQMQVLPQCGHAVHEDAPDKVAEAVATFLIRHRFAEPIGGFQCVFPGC
Fam108B inh = mouse Fam108B serine hydrolase inhibitors, primary screen, counter-screen for RBBP9 inhibitor project, biochemical, fluorescence polarization | recombinant Fam108B, FP-Rh probe fluorescence polarization | inhibition, % at 9.51 µM | AID 1947, 2009 | 300,000 tested, 0.33% active;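 active = inhibition above the screen mean inhibition plus 3 SD, computed separately per campaign, cut at about 18% in these data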;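 note: inhibitors lower polarization as less probe binds the enzyme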
The depositor's hits bear a star; · = no result shown.

SMILES	PAFAH1B2 FP inh	pPAFAH inh	PAFAH2 inh	PAFAH1B3 inh	PME-1 primary	Fam108B inh
O=C(CN1c2ccccc2Sc2ccccc21)N/N=C/c1ccc(Cl)cc1Cl	-4	1	4	13	1	-5
O=C(NCc1ccc2c(c1)OCO2)c1nnc(Cc2ccc(Cl)cc2)o1	-4	29*	2	2	6	-6
O=C(NNC(=S)Nc1cccc(C(F)(F)F)c1)c1ccc(Cl)cc1Cl	13	25*	4	13	9	8
N#CCSc1nc(Nc2ccc3c(c2)OCO3)c2ccccc2n1	8	26*	6	9	12	8
CC1CCc2c(sc(NC(=O)c3cccn3C)c2C(N)=O)C1 (centres undefined)	-5	29*	5	3	·	·
CC(C)(C)OC(=O)C[C@H]1C/C=C\C[C@@H](CC(=O)NCCO)C(=O)N2CCC[C@H]2COC1=O	3	1	9	4	·	·
O=c1c2ccccc2nc(N/N=C/c2c(O)ccc3ccccc23)n1O	3	34*	0	11	34*	18
O=C(Cc1ccc(F)cc1)c1ccc(O)cc1O	25*	6	6	2	0	0
CCCCCCCCCS(=O)(=O)N/N=C/c1cccc([N+](=O)[O-])c1	28*	21	18	11	1	4
N#CC1=C(N)C2=CCCC[C@H]2[C@H](c2ccc(Br)cc2)C1(C#N)C#N	10	28*	-1	-5	25	-1
CCCN1CCc2nc(SCC(=O)Nc3ccc(C)c(Cl)c3)[nH]c(=O)c2C1	3	3	3	0	-5	-2
Cc1ccc(OCCC(=O)OCC(=O)NNC(=O)c2ccccc2)cc1	-1	22	3	8	-3	0
CCc1nc(Nc2cccc(O)c2)c2oc3ccccc3c2n1	1	·	-2	5	·	·
CC(C)(C)SCCNS(=O)(=O)c1ccc(Cl)cc1	·	31*	·	·	-7	1
COc1ccc(C(CNC(=O)COc2ccccc2)N2CCCCC2)cc1 (centres undefined)	-2	0	3	6	1	·
COC(=O)c1cccc(C#CC(NP(=O)(c2ccccc2)c2ccccc2)c2ccccc2)c1 (centres undefined)	5	7	-6	2	31*	-1
CC(=O)Nc1ccc(NC(=O)COC(=O)c2ccco2)cc1	-3	2	3	7	0	2
O=C(CSc1nnc(CNc2ccccc2)o1)N1CCc2ccccc21	4	2	4	2	-1	4
Cn1cccc1C(=O)OCC(=O)NCc1ccc2c(c1)OCO2	-1	14	0	5	4	·
COc1ccc(S(=O)(=O)N2CCCC(C(=O)NCCN3CCOCC3)C2)cc1C (centres undefined)	5	-4	2	2	-2	1
CCCC[C@@H]1C=C(C(=O)O)[C@H](c2ccc(Cl)cc2)N1S(=O)(=O)c1ccc(C)cc1	28*	-1	9	5	·	·
C/C(=N/NC(=O)CN1CCN(S(=O)(=O)c2ccc(C)cc2)CC1)c1cccc(O)c1	25*	4	-5	6	0	1
COc1ccc(CCNC(=O)COC(=O)COc2ccc(Cl)cc2)cc1OC	6	7	0	6	3	-3
O=S(=O)(c1ccc(Br)cc1)N1CCN(Cc2ccco2)CC1	26*	-5	3	10	5	2
O=C(c1cc([N+](=O)[O-])ccc1N1CCN(S(=O)(=O)c2ccc(Cl)c(Cl)c2)CC1)N1CCOCC1	37*	1	5	-3	1	2
SMILES	PAFAH1B2 FP inh	pPAFAH inh	PAFAH2 inh	PAFAH1B3 inh	PME-1 primary	Fam108B inh
Cc1noc(C)c1C(=O)OC(C(=O)NC1CCCC1)c1ccc(F)cc1 (centres undefined)	5	1	4	1	-4	0
COc1cc(-c2nnc(SCC(=O)Nc3ccc(C(=O)O)cc3)o2)cc(OC)c1OC	-1	3	-1	2	·	·
NC(=S)n1[nH]c(-c2ccc([N+](=O)[O-])cc2)c(N=Nc2ccccc2[N+](=O)[O-])c1=O	9	·	17	12	·	·
COc1ccc(OC)c(NC(=O)CSc2nc(C)cs2)c1	4	4	-5	4	2	2
Cc1ccc(Sc2ccc(/C=C3/C(=O)NN(c4ccccc4)C3=O)o2)cc1	36*	19	23	6	2	6
CCOC(=O)C1CCCN(c2c(NCCN3CCCCC3C)c(=O)c2=O)C1 (centres undefined)	0	5	9	4	5	0
O=c1[nH]c(C2CCN(S(=O)(=O)c3ccccc3C(F)(F)F)CC2)nc2c1nnn2Cc1ccccc1	-2	0	6	4	17	-6
COc1ccc(CCNC(=O)COC(=O)/C=C/c2ccc(OCC#N)c(OC)c2)cc1OC	5	3	11	-9	5	-1
CCOc1ccc(OCCSc2nc3ccccc3c(=O)[nH]2)cc1	31*	3	3	-6	-4	0
CN(C)/C=C/c1onc(-c2c(Cl)cccc2Cl)c1C#N	2	-7	-1	7	-6	5
CC1=C/C(=C(\c2ccc(O)c(C)c2)c2ccccc2S(=O)(=O)O)C=CC1=O	7	5	2	5	0	5
COC(=O)C1=C(C(=O)OC)[C@]2([C@@H]3CCCCN[C@@H](Cc4ccccc4)C(=O)N3Cc3ccccc3)C=C[C@H]1O2	7	·	-1	6	·	·
Cc1cc(C(=O)N/N=C2\CCCC(=O)C2)c(C)n1-c1ccccc1	-2	28*	-4	7	0	-2
COc1ccc(NS(=O)(=O)c2cccc(NC(=O)COc3ccccc3[N+](=O)[O-])c2)cc1	1	15	-2	4	·	·
CCc1ccc(CN(C)Cc2nc(Cc3cccc(C(F)(F)F)c3)no2)nc1	5	17	6	13	0	2
O=C(C1CCCCC1)N1CCN(S(=O)(=O)c2ccc(Cl)cc2)CC1	27*	4	-4	2	-5	0
O=C(CCC1CCCN(C(=O)c2cccc(F)c2)C1)N1CCN(c2ccccn2)CC1 (centres undefined)	2	25*	-6	8	4	2
Cc1cc[n+](-c2[nH]c(=O)sc2/C=N/N=C(\[O-])CCn2c3ccccc3c3ccccc32)cc1	·	32*	·	·	0	2
CCOc1ccc(N(CC(=O)NCCSCc2ccccc2)S(C)(=O)=O)cc1	4	17	3	-2	-5	3
CC(C)(C)C(=O)Nc1cc(C(F)(F)F)ccc1N1CCOCC1	2	5	3	-2	-1	-4
